The results in this text go back to the supplement of paper PMC7156485.

Several values for one entry are separate records, joined by “and”; a condition that tells them apart may be missing. Equal entries are not always repeated.
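Also: TDF denotes transformed human dermal fibroblasts of mesenchymal origin.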

The first assay relates to HCC1569. The assay is described as follows: cell number relative to DMSO (% of DMSO); higher = more cells (less growth inhibition / toxicity). As to conditions: concentration: 10 µM; 24 h. The method, boiled down: (§1)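 H1.0 nuclear intensity or cell number is stated as percent of the plate control, based on the median of replicates, and HCC1569 values were smoothed for positional effects. These came from HCC1569 and TDF cells treated with compounds at 10 µM for 24 h at 37 °C in triplicate, then fixed in 3.7% formaldehyde and stained with a rabbit anti-H1.0 antibody, an AlexaFluor 647 secondary and DAPI.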
In turn, `CC(=O)Oc1ccccc1C(=O)O` [Acetylsalicylic acid] yielded a cell number of 101.

Take `CCOc1cc2ncc(C#N)c(Nc3ccc(F)c(Cl)c3)c2cc1NC(=O)/C=C/CN(C)C`: the cell number was determined as 43.6.

On to `COC1C=COC2(C)Oc3c(C)c(O)c4c(O)c(cc(O)c4c3C2=O)NC(=O)C(C)=CC=CC(C)C(O)C(C)C(O)C(C)C(OC(C)=O)C1C` (centres undefined), for which the cell number was 103.

On to `CC1CN(S(=O)(=O)c2cccc3cnccc23)CCN1.Cl.Cl` (centres undefined), for which the cell number came out at 111.

In turn, `CN(C)CC(=O)Nc1ccc2[nH]c(=O)c3ccccc3c2c1.Cl.O` displayed a cell number of 101.

In the next assay the test system is TDF. The description is as above. The note with it: concentration: 10 µM; 24 h. In short, it runs like this: as §1
As to `CCCCCCCCCCCCCCCCCCCCCC(=O)O` [Docosanoic acid], the cell number came out at 104.

On to `O=C(CCN1CCN(C(=O)OCc2cc(Cl)cc(Cl)c2)CC1)c1ccc2[nH]c(=O)oc2c1`, for which the cell number was 104.

For `N[C@@H](Cc1ccc(O)c(I)c1)C(=O)O` [3-Iodo-L-tyrosine], the cell number amounted to 110.

`CNCCC=C1c2ccccc2CCc2ccccc21.Cl` [Nortriptyline hydrochloride] had a cell number of 93.9.

For `COc1ccc(/C=C2\COc3ccc(C)cc3C2=O)cc1O`, the cell number was 28.

For `CC(C)(O)CCC(O)C(C)(O)C1CCC2(O)C3=CC(=O)C4CC(O)C(O)CC4(C)C3CCC12C` (centres undefined), the cell number came to 97.

For `CCCNC(C)C(=O)Nc1ccccc1C.Cl` (centres undefined) [Prilocaine hydrochloride], the cell number was 107.

As for `CN(C)c1ccc(C=C2C(=O)Nc3ccccc32)cc1`, the cell number was 86.6 and 102 and 98.2.

For `CCC(CO)Nc1nc(NCc2ccc(-c3ccccn3)cc2)c2ncn(C(C)C)c2n1` [CR8, (S)-Isomer], the cell number amounted to 23.5.
